Screening data from PubChem.
FBW7 act – human FBW7 E3 ligase activation, primary screen | Q969H0 | AlphaScreen FBW7–phospho-cyclin E peptide binding, activator screen | normalized activity (activation), % at 26.1 µM | 0.13% of 650,000 active | AID 1259310; in the data active = normalized activity above about 1.9%;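 also: purified mutant Fbw7 with reduced substrate affinity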
GPR151 ag – activates the human receptor GPR151; Q8TDV0; PathHunter beta-arrestin GPR151 cells, luminescence; activation, % at 11.2 µM; 1% of 650,000 active; in the data active = activation above about 4.9%;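 also: 0% = median of compound wells and 100% = cells with positive control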
TEAD-YAP block – TEAD-YAP interaction inhibition | HEK-TIYL cells, TEAD-Gal4/YAP UAS-luciferase luminescence | inhibition, % at 9.12 µM | 1.4% of 640,000 active; in the data active = inhibition above about 32%;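 also: 0% = median of test compound wells and 100% = reference inhibitor wells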
MITF primary – human MITF inhibition, primary screen; AID 1259374; inhibition, % at 2.6 µM; 0.91% of 650,000 active; O75030; AlphaScreen MITF homodimerization, bead proximity signal; in the data active = inhibition above about 50%;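 also: 0% = vehicle wells with protein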
Target sequence (O75030 whole entry, looked up): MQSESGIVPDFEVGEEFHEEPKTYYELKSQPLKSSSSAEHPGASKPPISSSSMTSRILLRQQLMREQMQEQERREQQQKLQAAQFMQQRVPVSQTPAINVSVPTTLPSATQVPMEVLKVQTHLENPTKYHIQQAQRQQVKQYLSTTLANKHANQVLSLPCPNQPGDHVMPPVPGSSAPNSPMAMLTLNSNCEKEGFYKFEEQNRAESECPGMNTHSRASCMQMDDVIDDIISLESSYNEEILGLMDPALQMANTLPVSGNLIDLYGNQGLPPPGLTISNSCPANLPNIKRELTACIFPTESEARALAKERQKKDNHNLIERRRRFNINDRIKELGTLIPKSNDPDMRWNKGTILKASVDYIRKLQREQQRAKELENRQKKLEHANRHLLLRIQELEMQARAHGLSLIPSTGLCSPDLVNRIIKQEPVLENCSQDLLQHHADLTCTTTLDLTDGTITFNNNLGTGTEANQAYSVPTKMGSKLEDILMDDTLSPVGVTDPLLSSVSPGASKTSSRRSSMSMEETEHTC
MITF confirm – human MITF inhibition, confirmation; shares compounds with MITF primary; AlphaScreen MITF homodimerization, biotin/His-MITF beads; inhibition, % at 2.6 µM; 16% of 4,700 active; AID 1259372;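 active = inhibition above a cutoff derived from the DMSO control wells, cut at about 28% in these data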;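 also: 0% = MITF dimer wells with DMSO only; inhibitors lower the bead chemiluminescence by keeping MITF from dimerizing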
AS interf DR – optically interferes with AlphaScreen signal in dose response. AlphaScreen optical interference counterscreen, cell-free. IC50, µM. 6% of 480 active. shares compounds with MITF primary; call rule not given here
AS interf ctr – AlphaScreen optical interference, counter-screen; 7.6% of 4,700 active; LysRS AlphaScreen counterscreen, signal interference, triplicate; inhibition, % at 2.6 µM; shares compounds with MITF primary;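 active = inhibition above a cutoff derived from the DMSO control wells, cut at about 30% in these data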
Starred values were filed as active, the others as inactive; i = inactive; nt = no result given. Most compounds without a hit are left out; they make up all but 3.5% or so of the library.

SMILES | FBW7 act | GPR151 ag | TEAD-YAP block | MITF primary | MITF confirm | AS interf ctr | others
CC(C)(C)c1ccc(C(=O)Nc2nnc(COc3ccccc3)s2)cc1 | 0.3 | 0.0 | 1.5 | 2.0 | nt | nt
CS(=O)(=O)c1ccccc1C(=O)Nc1nc(-c2ccccn2)cs1 | -1.8 | 0.8 | 18.8 | 57.0* | 37.5* | 100.3*
Cc1nc2ccc([N+](=O)[O-])cc2s1 | 0.0 | -0.1 | 11.9 | 8.0 | nt | nt
O=C(CN1CCC(Cn2cnc3ccccc32)CC1)N1CCc2ccccc21 | -0.4 | 0.4 | 35.1* | 81.5* | 0.5 | 14.0
CC(C)CCN1NC2(CCCCC2)NC1=S | 0.5 | -1.2 | -6.0 | 65.3* | 2.8 | 14.6
O=C(NN1C(=O)/C(=C/c2ccc(O)cc2)SC1=S)c1cccc(O)c1 | -0.5 | -1.0 | -2.9 | 0.5 | nt | nt
COc1ccc2c(c1)c(C(C)=O)c(C)n2-c1ccc(N(C)C)cc1 | 0.4 | -0.6 | 6.7 | 13.3 | nt | nt
COC(=O)C1=C(C)NC(S)=C(C#N)C1c1cccs1 (stereo not given) | 0.0 | -0.9 | 6.1 | 20.0 | nt | nt
O=C(c1ccccc1F)N1CCN(Cc2ccccc2[N+](=O)[O-])CC1 | -0.2 | 0.1 | -2.6 | 62.0* | 7.0 | 17.2
COc1ccccc1CN1CCN(Cc2ccccc2C(F)(F)F)CC1 | 0.1 | -2.2 | 8.9 | 69.5* | -7.5 | 0.8
C=CCNc1ncnc2c1cnn2-c1ccc(C)cc1C | 0.1 | -0.3 | -8.4 | 7.8 | nt | nt
Cc1ccc(-n2nc(C(=O)NC3CC3)c3c4ccccc4n(C)c3c2=O)cc1 | 0.4 | -0.6 | -3.6 | 17.4 | nt | nt
Cc1ccc2occ(CN3CCC4(CC3)CC4C(=O)Nc3ccc(F)c(F)c3)c(=O)c2c1 (stereo not given) | -0.1 | 0.2 | -5.5 | 73.7* | 8.6 | -2.9
Cc1nc(NCCC2=CCCCC2)c2c3c(sc2n1)CCC3 | -0.1 | -0.8 | 3.5 | -6.3 | nt | nt
CCOC(=O)C1=C(C)NC(=O)NC1c1ccc(OCc2ccccc2)cc1 (stereo not given) | -0.1 | -1.4 | -16.9 | 3.0 | nt | nt
O=C(c1cccc(F)c1)N1CCN(Cc2ccccc2[N+](=O)[O-])CC1 | -0.1 | -0.7 | 2.4 | 21.6 | nt | nt
O=C(Nc1ccc(N2CCOCC2)cc1)c1cccc(Nc2ccncn2)n1 | -0.2 | 0.3 | 3.2 | 58.1* | 81.3* | 1.7 | AS interf DR=>7.56
CCOc1cccc(OCCN2CC(C)OC(C)C2)c1 (stereo not given) | -0.4 | 0.5 | -6.3 | 52.9* | 11.5 | 11.8
c1cc(CN2CCN(Cc3ccc4c(c3)OCO4)CC2)co1 | 0.3 | -1.2 | -3.2 | 65.9* | 1.4 | 8.8
Oc1c(C(Nc2cccnc2)c2cccs2)ccc2cccnc12 (stereo not given) | -0.2 | 0.9 | 26.6 | 3.3 | nt | nt
CN1C(=O)/C(=C\c2ccc(C(C)(C)C)cc2)N(C)C1=S | 0.4 | -0.6 | -3.8 | 9.1 | nt | nt
Cc1ccc(C)c(N(Cc2ccc(F)cc2)S(C)(=O)=O)c1 | 0.0 | -0.6 | 0.7 | 14.1 | nt | nt
CN(CCc1ccccn1)C(=O)COc1ccc2ccccc2c1 | 1.2 | -0.7 | -22.1 | 84.5* | -9.8 | 4.1
O=C(CNCc1ccc(F)cc1)Nc1ccccc1N1CCOCC1 | 0.0 | -0.9 | -0.3 | 63.1* | -1.3 | 8.5
CCc1ccccc1Nc1nc(-c2cccc(NC(C)=O)c2)cs1 | -0.1 | 4.6 | -1.8 | 53.5* | 7.2 | 14.5
SMILES | FBW7 act | GPR151 ag | TEAD-YAP block | MITF primary | MITF confirm | AS interf ctr | others
CCOc1ccc2nc(Nc3nc(C)cc(-c4ccccc4)n3)nc(C)c2c1 | -0.1 | -0.1 | -10.6 | -5.1 | nt | nt
O=S(=O)(c1cccs1)N1CCc2nc(-c3cccnc3)nc(N3CCOCC3)c2C1 | 0.1 | 1.8 | 2.1 | -5.3 | nt | nt
O=C(c1ccc([N+](=O)[O-])cc1)N1CCN(Cc2cccc3ccccc23)CC1 | -0.4 | 2.0 | -5.5 | 57.7* | 29.0* | 16.4 | AS interf DR=>5.48
CCOc1ccccc1NC(=O)/C=C/c1ccc(OC)cc1 | -0.1 | -1.1 | 10.1 | 0.2 | nt | nt
CCOc1ccc(C2Nc3ccccc3C(=O)N2c2ccc(F)c(Cl)c2)cc1 (stereo not given) | 0.1 | -6.4 | -46.4 | 13.5 | nt | nt
Cc1ccc2c(c1)C(=O)CC1(CCN(CC(=O)Nc3ccc(F)cc3)CC1)O2 | -0.1 | -1.1 | 21.1 | -23.3 | nt | nt
CCCS(=O)(=O)N1CCN(Cc2cc(OC)c(O)c(OC)c2)CC1 | 0.3 | -1.5 | 2.0 | 55.6* | -2.0 | 10.9
COc1ccc(C(=O)N2CCN(C3CCC(c4ccccc4)CC3)CC2)cc1 (stereo not given) | 0.5 | -0.9 | 2.7 | 55.8* | 13.6 | 16.1
O=C(NCc1ccncc1)c1cnc2ccccc2n1 | 0.0 | -0.7 | 13.5 | 3.6 | nt | nt
CCOCCOC(=O)C1=C(C)NC2=C(C(=O)CC(C)(C)C2)C1c1cccc(OC)c1OC (stereo not given) | -0.2 | 0.0 | 2.0 | 6.3 | nt | nt
CC1CCN(Cc2nc3c(c(=O)n(C)c(=O)n3C)n2Cc2ccc(F)cc2)CC1 | 0.2 | 0.7 | 1.9 | 50.8* | 5.9 | 13.2
Cc1ccc(NC(=O)CN2CCC(Cn3cnc4ccccc43)CC2)cc1Cl | -0.3 | 0.0 | -4.7 | 69.7* | 11.5 | 13.3
C=C(C)CNc1nc2nonc2nc1NC1CC1 | -0.2 | 1.3 | -4.9 | -2.5 | nt | nt
COc1ccc(/C=C2\C=C(c3ccccc3)N(c3ccccc3)C2=O)cc1 | -0.1 | 1.1 | -47.5 | 3.5 | nt | nt
CCCC(=O)Nc1ccccc1C1(C)CC1 | 0.0 | -1.1 | 3.1 | 59.3* | -3.3 | -16.8
Clc1ccccc1CN1CCN(C2CCCCCC2)CC1 | 0.0 | -0.1 | -2.8 | 74.3* | -0.4 | 1.3
O=C(/C=C\Nc1ccc2c(c1)OCO2)c1ccc2ccccc2c1 | 0.5 | -0.9 | -6.6 | 7.5 | nt | nt
O=C(CN1CCCCCCC1)N/N=C/c1ccc(F)c(Br)c1 | 0.2 | -0.8 | -9.5 | 57.1* | 3.3 | 0.9
O=C(Nc1cccc(C(=O)Nc2cccc3ccccc23)c1)c1cccc(F)c1 | 0.0 | 0.3 | 3.8 | -5.7 | nt | nt
CC(C)c1ccccc1OCCNC(=S)NC(=O)c1cccnc1 | 0.2 | 1.7 | -26.2 | -4.6 | nt | nt
COc1cccc(OC)c1OCCCCN1CCCC1 | 0.5 | -0.2 | 5.8 | 52.5* | -7.8 | -10.4
CN(C(=O)c1cccs1)C(Cc1ccccc1)C1CCN(C(=O)c2ccn(C)n2)CC1 (stereo not given) | 1.5 | -0.2 | -23.9 | 73.8* | 5.6 | -1.3
COc1cc(OC)nc(Oc2ccccc2C(=O)NN(C)C)n1 | 0.0 | -0.6 | 1.6 | -12.3 | nt | nt
CCOC(=O)N1CCN(C(=O)C2CC23CCN(C(=O)c2ccsc2)CC3)CC1 (stereo not given) | -0.2 | -1.0 | 7.5 | 12.8 | nt | nt
COc1ccc(C(=S)N2CCCCC2)cc1OC(=O)CCc1ccccc1 | -0.1 | 0.8 | 3.7 | 60.8* | 10.1 | 14.6
